Laboratory results as given in PubChem BioAssay (Tox21).
Results filed as inconclusive are left out. Activity calls are given as the source filed them. Unless noted, the call rests on the fitted dose curve; in most records, active means well fitted curve in the direction sought with a large enough effect in the repeat runs; inconclusive means weak or mixed curves; inactive means no such curve, though single readings can be large; an effect the other way counts as inactive or inconclusive.

Legend:
[1] = qHTS assay to identify small molecule agonists of the peroxisome proliferator-activated receptor delta (PPARd) signaling pathway - cell viability counter screen (AID 743211); further: on the % scale 0 is the no-effect control and ±100 the full control effect; nearly all actives have a fitted effect of over 55% in size
Summary of the method: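 Following 5 h plating at 37 C and 5% CO2, PPARd UAS-bla HEK293H cells took up test compounds for 17 h. Viability was quantified by luminescence 30 min after CellTiter-Glo addition at room temperature.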

[2] = qHTS assay to identify small molecule antagonists of the peroxisome proliferator-activated receptor delta (PPARd) signaling pathway - cell viability counter screen (AID 743213); further: on the % scale 0 is the no-effect control and ±100 the full control effect; nearly all actives have a fitted effect of over 50% in size
Summary of the method: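 Luminescence from CellTiter-Glo, added after the bla read and incubated 30 min at room temperature, gives viability of HEK293H PPARd-bla cells exposed to compounds for 17 h at 37 C with 300 nM L165041.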

[3] = target: Bile acid receptor (Homo sapiens) (UniProt Q96RI1); assay: qHTS assay to identify small molecule antagonists of the farnesoid-X-receptor (FXR) signaling pathway (AID 743217; active means well fitted inhibition curve with a large enough effect in the signal ratio in the repeat runs, not every such curve was filed as active; the % refers to the signal ratio; further: on the % scale 0 is the no-effect control and ±100 the full control effect)
Bile acid receptor (Homo sapiens), sequence (Q96RI1 whole entry, looked up): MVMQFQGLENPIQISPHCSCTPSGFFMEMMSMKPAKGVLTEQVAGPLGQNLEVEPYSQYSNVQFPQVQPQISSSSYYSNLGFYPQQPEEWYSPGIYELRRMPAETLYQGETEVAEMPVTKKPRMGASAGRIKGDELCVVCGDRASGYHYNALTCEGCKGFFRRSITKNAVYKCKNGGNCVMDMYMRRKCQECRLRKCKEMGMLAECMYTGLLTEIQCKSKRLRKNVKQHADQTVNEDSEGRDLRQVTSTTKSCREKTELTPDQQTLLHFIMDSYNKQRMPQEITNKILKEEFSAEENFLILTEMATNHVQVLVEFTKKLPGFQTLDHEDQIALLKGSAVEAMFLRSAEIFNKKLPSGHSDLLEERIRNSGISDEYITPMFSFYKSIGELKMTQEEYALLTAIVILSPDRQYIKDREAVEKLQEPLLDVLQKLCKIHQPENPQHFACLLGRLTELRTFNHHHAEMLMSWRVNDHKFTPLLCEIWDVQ
Summary of the method: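 Cells carrying a UAS-driven beta-lactamase reporter (GeneBLAzer FXR-UAS-bla HEK 293T) were plated and rested 5 h at 37 °C. Compounds in DMSO were added alongside chenodeoxycholic acid agonist at 50 uM final and left 16 h at 37 °C before FRET substrate readout.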

[4] = qHTS assay to identify small molecule agonists of the farnesoid-X-receptor (FXR) signaling pathway - cell viability counter screen (AID 743218); further: on the % scale 0 is the no-effect control and ±100 the full control effect; nearly all actives have a fitted effect of over 45% in size
Summary of the method: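 Cells were seeded, left 5 h at 37 C and 5% CO2, then dosed with compound in DMSO for 16 h. After the beta-lactamase FRET read, CellTiter-Glo was added and luminescence measured 30 min later.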

[5] = qHTS assay to identify small molecule antagonists of the farnesoid-X-receptor (FXR) signaling pathway - cell viability counter screen (AID 743221; active means well fitted cell-killing curve with a large enough effect in the repeat runs, not every such curve was filed as active; further: on the % scale 0 is the no-effect control and ±100 the full control effect; nearly all actives have a fitted effect of over 50% in size)
Summary of the method: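 Compound effects on cell number were measured as CellTiter-Glo luminescence in HEK 293T cells expressing FXR-UAS-bla, after 16 h at 37 C with 50 uM CDCA (final).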

[6] = target: Vitamin D3 receptor (Homo sapiens) (UniProt P11473); assay: qHTS assay to identify small molecule agonists of the vitamin D receptor (VDR) signaling pathway (AID 743222; calls by dose curve; further: on the % scale 0 is the no-effect control and ±100 the full control effect)
Vitamin D3 receptor (Homo sapiens), sequence (P11473 whole entry, looked up): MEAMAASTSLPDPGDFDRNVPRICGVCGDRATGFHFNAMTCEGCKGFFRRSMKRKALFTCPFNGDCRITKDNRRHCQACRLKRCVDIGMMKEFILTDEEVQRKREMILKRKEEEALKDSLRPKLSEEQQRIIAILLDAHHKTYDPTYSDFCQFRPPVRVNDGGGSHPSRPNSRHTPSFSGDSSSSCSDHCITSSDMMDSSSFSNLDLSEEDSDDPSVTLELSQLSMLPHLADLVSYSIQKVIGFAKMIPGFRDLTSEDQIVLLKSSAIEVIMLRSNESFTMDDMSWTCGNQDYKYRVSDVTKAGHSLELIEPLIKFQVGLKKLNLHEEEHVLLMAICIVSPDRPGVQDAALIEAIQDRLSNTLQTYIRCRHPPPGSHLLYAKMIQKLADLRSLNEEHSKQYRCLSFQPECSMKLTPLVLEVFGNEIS
Summary of the method: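 Cells carrying a VDR-driven beta-lactamase reporter are seeded at 2,000 per well and rested 4 h. Compounds in DMSO are added for 16 h at 37C, and FRET substrate fluorescence is measured after 2 h at room temperature.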

[7] = target: Vitamin D3 receptor (Homo sapiens) (UniProt P11473); assay: qHTS assay to identify small molecule antagonists of the vitamin D receptor (VDR) signaling pathway (AID 743223; active means well fitted inhibition curve with a large enough effect in the signal ratio in the repeat runs, not every such curve was filed as active; the % refers to the signal ratio; further: on the % scale 0 is the no-effect control and ±100 the full control effect)
Summary of the method: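 Beta-lactamase activity in VDR-bla cells is measured by FRET substrate fluorescence (2 h, room temperature) after cells spend 16 h at 37C with test compound and 3 nM final 1alpha,25-dihydroxyvitamin D3.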

[8] = qHTS assay to identify small molecule agonists of the vitamin D receptor (VDR) signaling pathway - cell viability counter screen (AID 743224); further: series mostly up to about 63 µM; on the % scale 0 is the no-effect control and ±100 the full control effect; nearly all actives have a fitted effect of over 50% in size
Summary of the method: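 Cells: VDR-bla, 2,000/well, settled 4 h. Treatment: compounds in DMSO, 16 h, 37C/5% CO2. Readout: CellTiter-Glo luminescence after 30 min RT.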

[9] = qHTS assay to identify small molecule antagonists of the vitamin D receptor (VDR) signaling pathway - cell viability counter screen (AID 743225); further: on the % scale 0 is the no-effect control and ±100 the full control effect; nearly all actives have a fitted effect of over 50% in size
Summary of the method: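 In this counter screen, VDR-bla HEK 293T cells receive test compound plus 3 nM final calcitriol for 16 h at 37C. Room-temperature steps of 2 h with the beta-lactamase substrate, then 30 min with CellTiter-Glo, precede the luminescence read.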

[10] = qHTS assay to identify small molecule agonists of the NFkB signaling pathway (AID 1159509; active means well fitted curve in the direction sought with a large enough effect in the signal ratio in the repeat runs, not every such curve was filed as active; the % refers to the signal ratio; further: series mostly up to about 61 µM; on the % scale 0 is the no-effect control and ±100 the full control effect)
Summary of the method: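 Beta-lactamase reporter assay run in quantitative high-throughput format on an NF-kB-responsive ME-180 line, with 5 hr compound treatment and a FRET-based blue/green fluorescence readout.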

[11] = qHTS assay to identify small molecule agonists of the NFkB signaling pathway - cell viability counter screen (AID 1159515; calls by dose curve; further: series mostly up to about 61 µM; on the % scale 0 is the no-effect control and ±100 the full control effect; nearly all actives have a fitted effect of over 55% in size)
Summary of the method: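 Cells are seeded (2,000 NFkB-bla ME-180 per well), rested overnight, and dosed with DMSO-dissolved compounds for 5 hr at 37 C. Viability is then read by CellTiter-Glo luminescence after 30 min at room temperature.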

[12] = qHTS assay to identify small molecule agonists of the endoplasmic reticulum stress response signaling pathway (AID 1159516; active means well fitted activation curve with a large enough effect in the signal ratio in the repeat runs, not every such curve was filed as active; the % refers to the signal ratio; further: on the % scale 0 is the no-effect control and ±100 the full control effect)
Summary of the method: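 Cells are seeded at 1,500 per well and incubated overnight. Compounds in DMSO are added for 5 hr at 37 C, then beta-lactamase FRET substrate for 2 hr at room temperature, and fluorescence at 460 and 530 nm is measured.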

[13] = qHTS assay to identify small molecule antagonists of the retinoid-related orphan receptor gamma (ROR-gamma) signaling pathway - cell viability counter screen (AID 1159520)
Summary of the method: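 Cytotoxicity was read from cellular ATP (CellTiter-Glo luminescence) after 16 hr at 37 C with 1 uM doxycycline induction. The inducer was added 2 hr after compound transfer to Tet-on ROR gamma CHO cells.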

[14] = target: Nuclear receptor ROR-gamma (Homo sapiens) (UniProt P51449); assay: qHTS assay to identify small molecule antagonists of the retinoid-related orphan receptor gamma (ROR-gamma) signaling pathway (AID 1159521)
Summary of the method: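 Screening format: cell-based luciferase reporter in CHO cells with doxycycline-inducible RORγ. Compound pre-exposure lasts 2 h, doxycycline is 1 uM final, induction runs 16 h at 37 C, and ONE-Glo luminescence is read.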

[15] = qHTS assay to identify small molecule agonists of the AP-1 signaling pathway - cell viability counter screen (AID 1159525; calls by dose curve; further: nearly all actives have a fitted effect of over 55% in size)
Summary of the method: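 Intracellular ATP by Cell Titer Glo luminescence (30 min, RT) in the same ME-180 AP-1-bla wells after the 5 h compound exposure at 37 °C. Normalised to tetra n-octyl ammonium bromide and DMSO controls.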

[16] = qHTS assay to identify small molecule agonists of the AP-1 signaling pathway (AID 1159526; calls by dose curve; further: on the % scale 0 is the no-effect control and ±100 the full control effect)
[17] = target: Peroxisome proliferator-activated receptor delta (Homo sapiens) (UniProt Q03181); assay: qHTS assay to identify small molecule agonists of the peroxisome proliferator-activated receptor delta (PPARd) signaling pathway (AID 743212; calls by dose curve; further: on the % scale 0 is the no-effect control and ±100 the full control effect)
Peroxisome proliferator-activated receptor delta (Homo sapiens), sequence (Q03181 whole entry, looked up): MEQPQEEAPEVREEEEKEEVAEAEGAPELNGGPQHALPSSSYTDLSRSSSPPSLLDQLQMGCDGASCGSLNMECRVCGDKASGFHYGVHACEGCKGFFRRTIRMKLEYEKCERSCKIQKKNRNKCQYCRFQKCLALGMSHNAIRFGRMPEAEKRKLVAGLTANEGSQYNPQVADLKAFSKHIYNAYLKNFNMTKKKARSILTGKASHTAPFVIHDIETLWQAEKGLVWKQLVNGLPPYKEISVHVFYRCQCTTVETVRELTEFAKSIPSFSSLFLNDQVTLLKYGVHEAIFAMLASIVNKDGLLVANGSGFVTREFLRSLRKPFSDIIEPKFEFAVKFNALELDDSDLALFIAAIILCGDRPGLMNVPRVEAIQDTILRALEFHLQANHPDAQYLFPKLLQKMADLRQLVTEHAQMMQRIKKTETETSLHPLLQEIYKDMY
Summary of the method: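 Steps: seed PPARd-bla HEK293H cells; incubate 5 h, 37 C, 5% CO2; add compounds in DMSO; incubate, 37 C; add LiveBLAzer B/G FRET substrate; hold 2 h at room temperature; measure fluorescence.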

[18] = target: Peroxisome proliferator-activated receptor delta (Homo sapiens) (UniProt Q03181); assay: qHTS assay to identify small molecule antagonists of the peroxisome proliferator-activated receptor delta (PPARd) signaling pathway (AID 743215; active means well fitted inhibition curve with a large enough effect in the signal ratio in the repeat runs, not every such curve was filed as active; the % refers to the signal ratio)
Summary of the method: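 Cells: HEK293H with a UAS-driven beta-lactamase reporter responsive to PPARd. Compounds were co-added with L165041 (300 nM, final) and incubated 17 h at 37 C before a 2 h room-temperature FRET substrate step and fluorescence reading.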

[19] = target: Bile acid receptor (Homo sapiens) (UniProt Q96RI1); assay: qHTS assay to identify small molecule agonists of the farnesoid-X-receptor (FXR) signaling pathway (AID 743220; active means well fitted activation curve with a large enough effect in the signal ratio in the repeat runs, not every such curve was filed as active; the % refers to the signal ratio; further: on the % scale 0 is the no-effect control and ±100 the full control effect)
Summary of the method: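 FXR-UAS-bla HEK 293T cells carrying a UAS-driven beta-lactamase reporter were plated for 5 h at 37C/5% CO2, then exposed to DMSO-dissolved Tox21 10K compounds for 16 h at 37C. A LiveBLAzer B/G FRET substrate was loaded for 2 h at room temperature before fluorescence reading.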

CCN(CC)CCNC(=O)c1cc(Cl)c(N)cc1OC
inactive: Potency [1] | Potency [2] | outcome [3] | Potency [4] | Potency [5] | outcome [6] | outcome [7] | Potency [8] | Potency [9] | outcome [10] | Potency [11] | Potency [12] | Potency [13] | Potency [14] | Potency [15] | outcome [16]

CNCc1ccc(NC(=O)c2c[nH]c3c2C(=O)CCC3)cc1
inactive: Potency [1] | outcome [17] | Potency [2] | Potency [18] | Potency [4] | Potency [5] | outcome [6] | outcome [7] | Potency [8] | Potency [9] | outcome [10] | Potency [11] | Potency [12] | Potency [13] | Potency [14] | Potency [15] | outcome [16]

O=C(Nc1ccc(C(=O)O)c(O)c1)c1ccccc1
inactive: Potency [1] | outcome [17] | Potency [2] | Potency [4] | Potency [5] | outcome [6] | outcome [7] | Potency [8] | Potency [9] | outcome [10] | Potency [11] | Potency [12] | Potency [13] | Potency [14] | Potency [15] | outcome [16]

Nc1ccc(S(=O)(=O)NCc2ccccc2)cc1
inactive: Potency [1] | outcome [17] | outcome [3] | Potency [4] | Potency [5] | outcome [6] | Potency [8] | outcome [10] | Potency [11] | Potency [12] | Potency [13] | Potency [14] | Potency [15] | outcome [16]

C=CCOC(=O)COCCC(C)C
inactive: Potency [1] | outcome [17] | Potency [2] | Potency [5] | Potency [8] | Potency [9] | outcome [10] | Potency [11] | Potency [12] | Potency [13] | Potency [14] | Potency [15] | outcome [16]

CCC1CCC(CCC(=O)O)C1 (stereo not given)
inactive: Potency [1] | Potency [2] | outcome [3] | Potency [4] | Potency [5] | outcome [7] | Potency [8] | outcome [10] | Potency [11] | Potency [12] | Potency [13] | Potency [14] | Potency [15] | outcome [16]

Cc1cn([C@H]2C[C@H](F)[C@@H](CO)O2)c(=O)[nH]c1=O
inactive: outcome [17] | Potency [2] | Potency [18] | Potency [4] | Potency [5] | outcome [7] | Potency [8] | Potency [9] | outcome [10] | Potency [11] | Potency [12] | Potency [13] | Potency [14] | Potency [15] | outcome [16]

O=C1NC(=O)c2cccc3cccc1c23
inactive: Potency [1] | Potency [2] | outcome [3] | Potency [4] | outcome [6] | outcome [7] | Potency [8] | Potency [9] | outcome [10] | Potency [11] | Potency [12] | Potency [13] | Potency [14] | Potency [15] | outcome [16]

CC(C)N(C)C
inactive: Potency [1] | outcome [17] | Potency [2] | Potency [18] | Potency [4] | Potency [5] | outcome [7] | Potency [8] | outcome [10] | Potency [11] | Potency [12] | Potency [13] | Potency [15] | outcome [16]

C1CCCCC1
inactive: Potency [1] | outcome [17] | Potency [2] | Potency [18] | outcome [3] | Potency [4] | Potency [19] | Potency [5] | Potency [8] | Potency [9] | outcome [10] | Potency [11] | Potency [12] | Potency [13] | Potency [15] | outcome [16]

CCCCCCCCCCCC(=O)OCC(O)CO (stereo not given)
inactive: Potency [4] | Potency [5] | outcome [7] | outcome [10] | Potency [11] | Potency [12] | Potency [13] | Potency [14] | Potency [15] | outcome [16]

CC(C)CC(O)CC(C)C
inactive: Potency [1] | Potency [2] | Potency [4] | Potency [5] | outcome [6] | outcome [7] | Potency [8] | Potency [9] | outcome [10] | Potency [11] | Potency [12] | Potency [13] | Potency [14] | Potency [15] | outcome [16]

CC1CCCO1 (stereo not given)
inactive: Potency [1] | outcome [17] | Potency [2] | Potency [4] | Potency [5] | outcome [7] | Potency [9] | outcome [10] | Potency [11] | Potency [12] | Potency [13] | Potency [15] | outcome [16]

CCN(CC)C(=O)/C(C#N)=C/c1cc(O)c(O)c([N+](=O)[O-])c1
inactive: Potency [1] | outcome [17] | Potency [2] | Potency [4] | Potency [5] | Potency [8] | Potency [9] | outcome [10] | Potency [11] | Potency [12] | Potency [13] | Potency [15] | outcome [16]

CCCCCCC(CO)CCCC (stereo not given)
inactive: outcome [17] | Potency [2] | Potency [18] | Potency [5] | outcome [6] | outcome [7] | Potency [8] | Potency [9] | outcome [10] | Potency [11] | Potency [12] | Potency [13] | Potency [14] | Potency [15]

O=C1CC[C@@H](C(=O)O)N1
inactive: Potency [1] | outcome [17] | Potency [2] | Potency [18] | Potency [4] | Potency [5] | outcome [7] | Potency [8] | Potency [9] | outcome [10] | Potency [11] | Potency [12] | Potency [13] | Potency [15] | outcome [16]

c1ccc2sc(SSc3nc4ccccc4s3)nc2c1
inactive: outcome [17] | Potency [2] | outcome [3] | Potency [4] | Potency [5] | outcome [6] | outcome [7] | Potency [8] | Potency [9] | outcome [10] | Potency [11] | Potency [12] | activity, negative = cytotoxicity [13] -8.11% [at 19 µM] | activity change, negative = inhibition [14] 7.93% [at 19 µM] | viability change, negative = cytotoxic [15] -2.35% [at 15.8 µM] | activation [16] 15.6% [at 15.8 µM]

COc1ccc(-c2cc(C(F)F)nn2-c2ccc(S(N)(=O)=O)cc2)cc1F
inactive: outcome [17] | Potency [2] | Potency [19] | Potency [5] | outcome [6] | outcome [7] | Potency [9] | outcome [10] | Potency [11] | Potency [12] | Potency [13] | Potency [14] | Potency [15] | outcome [16]
